# Assay results as given in PubChem BioAssay (NCATS).
# Inconclusive results are not listed. A call without a number means that no potency is given here. Values without a mark were called inactive. The source made the active and inactive calls. Unless noted, calls follow the shape of the full dose curve.
# How the values were obtained:
# [1] = qHTS for Inhibitors of the Functional Ribonucleoprotein Complex (vRNP) of Lassa (LASV) Arenavirus: LASV Primary Screen - GLuc reporter signal (AID 1347082; calls by dose curve; tested in HEK293 reporter line; also: nearly all actives have a fitted effect of over 60% in size)
# [2] = qHTS for Inhibitors of the Functional Ribonucleoprotein Complex (vRNP) of Lassa (LASV) Arenavirus: Viability assay - alamar blue signal for LASV Primary Screen (AID 1347083; calls by dose curve; tested in HEK293 reporter line; also: nearly all actives have a fitted effect of over 80% in size)
# [3] = qHTS for Inhibitors of the Functional Ribonucleoprotein Complex (vRNP) of Lymphocytic Choriomeningitis Arenaviruses (LCMV): Viability assay - alamar blue signal for LCMV Primary Screen (AID 1347085; calls by dose curve; tested in HEK293 reporter line; also: nearly all actives have a fitted effect of over 80% in size)
# [4] = molecular target: Nucleoprotein (Lymphocytic choriomeningitis virus (strain Armstrong)) (UniProt P09992); assay: qHTS for Inhibitors of the Functional Ribonucleoprotein Complex (vRNP) of Lymphocytic Choriomeningitis Arenaviruses (LCMV): LCMV Primary Screen - GLuc reporter signal (AID 1347086); also: nearly all actives have a fitted effect of over 70% in size
# Chain of Nucleoprotein (Lymphocytic choriomeningitis virus (strain Armstrong)) (P09992 whole entry, looked up): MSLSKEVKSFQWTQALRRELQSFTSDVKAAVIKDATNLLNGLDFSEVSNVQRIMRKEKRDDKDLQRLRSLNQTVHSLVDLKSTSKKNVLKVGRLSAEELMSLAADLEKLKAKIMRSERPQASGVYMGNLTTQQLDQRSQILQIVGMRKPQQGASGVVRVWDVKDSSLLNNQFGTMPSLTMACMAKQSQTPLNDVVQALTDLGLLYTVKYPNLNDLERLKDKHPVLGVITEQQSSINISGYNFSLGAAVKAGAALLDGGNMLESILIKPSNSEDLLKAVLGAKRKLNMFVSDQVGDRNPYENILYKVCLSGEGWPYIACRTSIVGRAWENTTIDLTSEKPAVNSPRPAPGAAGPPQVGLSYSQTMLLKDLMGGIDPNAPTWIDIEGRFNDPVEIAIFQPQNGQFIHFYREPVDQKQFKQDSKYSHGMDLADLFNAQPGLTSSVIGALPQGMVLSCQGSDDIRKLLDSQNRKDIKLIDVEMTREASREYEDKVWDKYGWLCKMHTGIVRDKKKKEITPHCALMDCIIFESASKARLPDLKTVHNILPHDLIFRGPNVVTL
# Potency is read from the fitted curve at half-maximal effect.
Compound,Potency [1],Potency [2],Potency [3],Potency [4]
CC1=CC[C@@]23C[C@@H]1C(C)(C)[C@@H]2CC[C@H]3C,inactive,inactive,inactive,inactive
COc1c2c(cc3oc(CO[C@@H]4O[C@H](CO)[C@@H](O)[C@H](O)[C@H]4O)cc(=O)c13)O[C@H](C(C)(C)O)C2,inactive,inactive,inactive,inactive
C=C(C)[C@@H]1CC[C@@H](C)C[C@@H]1O,inactive,inactive,inactive,inactive
CCCCCCCOC(C)=O,inactive,inactive,inactive,inactive
COc1ccc(CCC(N)=O)cc1OC,inactive,inactive,inactive,inactive
CC(C)=CC(=O)O,inactive,inactive,inactive,inactive
CCOC(=O)Cc1ccccc1,inactive,inactive,inactive,inactive
CS[C@H]1SC[C@@H]2C(=O)N(C)[C@H](C(C)C)C(=O)OC[C@H](NC(=O)c3cnc4ccccc4n3)C(=O)N[C@H](C)C(=O)N(C)[C@@H]1C(=O)N(C)[C@H](C(C)C)C(=O)OC[C@H](NC(=O)c1cnc3ccccc3n1)C(=O)N[C@H](C)C(=O)N2C,0.0611 µM (active),0.0109 µM (active),0.0061 µM (active),0.0172 µM (active)
COc1cc2c(cc1OC)-c1cc3ccc4c(c3c[n+]1CC2)OCO4,inactive,inactive,inactive,inactive
Cc1c(O)cccc1C(=O)N[C@@H](CSc1ccccc1)[C@H](O)CN1C[C@H]2CCCC[C@@H]2C[C@@H]1C(=O)NC(C)(C)C,inactive,inactive,inactive,inactive
CO[C@H]1C=CO[C@@]2(C)Oc3c(C)c(O)c4c(O)c(c5c(c4c3C2=O)NC2(CCN(CC(C)C)CC2)N=5)=NC(=O)C(C)=CC=C[C@H](C)[C@H](O)[C@@H](C)[C@@H](O)[C@@H](C)[C@H](OC(C)=O)[C@H]1C,inactive,inactive,inactive,inactive
CC(CCC(=O)O)C1CCC2C3CC(O)C4CC(O)CC[C@]4(C)C3CCC12C (stereo not given in full),inactive,inactive,inactive,inactive
COc1cc2cc(Oc3ccc4ccc(=O)oc4c3)c(=O)oc2cc1O[C@@H]1O[C@H](CO)[C@@H](O)[C@H](O)[C@H]1O,inactive,inactive,inactive,inactive
CCCCCCOC(=O)CCC,inactive,inactive,inactive,inactive
CC1(C)C[C@H](O)[C@@]23C[C@@H](OC2=O)[C@]2(C)C(=CCC4[C@@]5(C)CC[C@H](O)C(C)(C)C5CC[C@]42C)[C@@H]3C1 (stereo not given in full),inactive,inactive,inactive,inactive
CN1C2CCC1CC(OC(=O)c1cccc(O)c1)C2 (stereo not given),inactive,inactive,inactive,inactive
CC(C)=CCc1c(-c2ccc(O)cc2O)oc2cc3c(c(O)c2c1=O)C=CC(C)(C)O3,inactive,inactive,inactive,inactive
CCCCCC1C(=O)CCC1CC(=O)OC (stereo not given),inactive,inactive,inactive,inactive
CC(C)=CCCC(C)CCOC=O (stereo not given),inactive,inactive,inactive,inactive
COC1=C(C)C(O)=C(C(=O)/C=C/c2ccccc2)C(=O)C1(C)C,inactive,inactive,inactive,inactive
CC1(C)CC[C@]2(C(=O)O)[C@H](O)C[C@]3(C)C(=CCC4[C@@]5(C)C[C@H](O)[C@H](O)[C@@](C)(CO)C5CC[C@]43C)[C@@H]2C1 (stereo not given in full),inactive,inactive,inactive,inactive
CC(C=O)Cc1ccc(C(C)C)cc1 (stereo not given),inactive,inactive,inactive,inactive
CC(=O)O,inactive,inactive,inactive,inactive
COc1ccc2c(Oc3ccc(NC(=O)c4c(C)n(CC(C)(C)O)n(-c5ccccc5)c4=O)nc3)ccnc2c1,inactive,inactive,inactive,inactive
C=C(C)C(O)CC/C(C)=C/Cc1c(O)ccc(C(=O)/C=C/c2ccc(O)cc2)c1O (stereo not given),inactive,inactive,inactive,inactive
C/C=C(\C)C(=O)OC(C)(C)[C@H]1Cc2cc3ccc(=O)oc3cc2O1,inactive,inactive,inactive,inactive
Nc1ccn([C@@H]2O[C@H](CO)[C@@H](OP(=O)(O)O)[C@H]2O)c(=O)n1,inactive,inactive,inactive,inactive
O=C1c2c(O)cc(O)cc2O[C@H](c2cc(O)c(O)c(O)c2)[C@H]1O,inactive,inactive,inactive,inactive
CC(=O)OC1c2c(ccc3ccc(=O)oc23)OC(C)(C)C1OC(=O)CC(C)C (stereo not given),inactive,inactive,inactive,inactive
C=CC1CN2CCC1CC2C(O)c1ccnc2ccc(OC)cc12 (stereo not given),inactive,inactive,inactive,inactive
